# Screening data as filed in PubChem.
# Sampled rows, rich in hits. Any-hit rate of the full collection: about 21%.
# CHX counter: Cycloheximide Counterscreen for Small Molecule Inhibitors of Shiga Toxin | cell reporter, cycloheximide protein synthesis inhibition counterscreen | max response, % | 300,000 tested, 12% active | AID 2314, 2010; in the data active means max response mostly above about 13%, no sharp cut-off; inactive means mostly below about 14%; further: read at 38.3 µM for the half of the compounds with a filed dose; 0% is about no effect
# Shiga toxin inh: A qHTS for Small Molecule Inhibitors of Shiga Toxin; Vero cells, Shiga toxin protein synthesis inhibition reporter; inhibition, % at 38.7 µM; 290,000 tested, 9.2% active; in the data active means inhibition mostly above about 28%, no sharp cut-off; inactive means mostly below about 43%; further: 0% is about no effect
# Pf growth 96h: Primary qHTS for delayed death inhibitors of the malarial parasite plastid, 96 hour incubation. P. falciparum luciferase reporter growth, 96 h. Potency, µM (doses to about 28.7 µM), for the others: at the highest dose activity change, negative = inhibition, hits mostly inhibitors. 320,000 tested, 6.9% active; further: potency means the concentration at half of the fitted maximal effect; on the % scale 0 is the no-effect control and ±100 the full control effect
#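 Parasite growth measured via integrated firefly luciferase reporter in P. falciparum. Infected erythrocytes at 2% hematocrit, 0.05% parasitemia final were treated 96 hours at 37 C under 5% CO2, and luminescence was read.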
# Pf growth 48h: Primary qHTS for delayed death inhibitors of the malarial parasite plastid, 48 hour incubation; 310,000 tested, 5.9% active; P. falciparum luciferase growth in erythrocytes, 48 h; AID 504832, 2011; Potency, µM (doses to about 28.7 µM), without a hit: at the top dose activity change, negative = inhibition, actives largely listed as inhibitors; further: potency means the concentration at half of the fitted maximal effect; on the % scale 0 is the no-effect control and ±100 the full control effect
#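 Luciferase-expressing P. falciparum in infected erythrocytes (2% hematocrit, 0.1% parasitemia final) in RPMI 1640/0.5% Albumax were exposed to compound for 48 hours at 37 C, 5% CO2; growth read as luminescence.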
# NS1 inh: qHTS Assay for Inhibitors of Influenza NS1 Protein Function; Potency, µM (series often up to 46.1 µM), without a hit: top-dose activity, positive = more growth; 270,000 tested, 0.4% active; AID 2326, 2010; calls by dose curve; further: potency means the concentration at half of the fitted maximal effect; actives are rising curves; nearly all actives have a fitted effect of over 50% in size
#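 OD600 was taken as the measure of yeast growth restored by compound in an NS1-expressing S. cerevisiae strain. Cells had been washed out of glucose medium and diluted 1:100 into galactose -URA medium, pH 6.0.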
# The depositor's hits bear a star; ? = inconclusive; · = no result given. Unless noted, the call rests on the fitted dose curve; in most records, active means well fitted inhibition curve with a large enough effect; inconclusive means small, poorly fitted or top-dose-only effect, or another doubt; inactive means no such curve, though single readings can be large or run the other way.
SMILES,CHX counter,Shiga toxin inh,Pf growth 96h,Pf growth 48h,NS1 inh
O=C(CN1C(=O)/C(=C/c2ccccc2F)Sc2ccccc21)N1CCN(c2ccccn2)CC1,-2.8,-18.6,?,-0.8%,·
O=C(NNS(=O)(=O)c1ccc(C(=O)NC2CCCC2)cc1)c1ccncc1,-2.2,-8.3,-10.1%,15.8%,·
CC(C)c1ccc(OCC(=O)Nc2cccc(C(=O)Nc3ccccc3C(=O)O)c2)cc1,1.2,-1.7,9.28µM*,?,7.8%
CCc1nnc(N/N=C/c2cccs2)n1N,9.7,5.8,?,-4.9%,-63.9%
CC(C)(C)c1cc(-c2ccccc2)n[nH]1,15.4*,33.7,27.2%,18.5%,-2.2%
CCOc1cc(/C=C/C(=O)NCCc2ccc(S(N)(=O)=O)cc2)ccc1OCC(C)C,-1.6,-8.5,0.657µM*,?,-9.9%
COc1cc(C(=O)N2CCN(Cc3ccc4c(c3)OCO4)CC2)cc(OC)c1OC,-1.0,-10.1,?,?,24.3%
O=C(OCC(=O)N1CCOCC1)c1ccc(Cl)cc1[N+](=O)[O-],23.8*,46.7*,21.0%,6.3%,-5.9%
Cn1c(Cl)c(/C=N/OC(=O)C(C)(C)C)c2ccccc21,5.8,0.5,0.0%,32.4%,-1.6%
N#CC[n+]1cc(-c2ccc(Cl)cc2)n2c1CCC2,-2.8,-9.5,-8.2%,?,10.0%
O=C(NCC(c1cccnc1)N1CCN(c2ccc(F)cc2)CC1)c1cccc(Cl)c1 (stereo not given),-1.4,-21.0,0.7%,11.7µM*,-81.3%
Oc1ccc(N=C/C=C/c2cccc(Br)c2)cc1-c1nc2ccccc2s1,32.5*,12.6,4.5%,?,0.8%
CCOC(=O)c1c(C)n(-c2ccc(C)cc2)c2c(C(C(C)=O)C(=O)O)c(Br)c(O)c(O)c12 (stereo not given),13.5,-15.9,·,?,10.7%
c1ccc2c(c1)CCCN2Cc1nnnn1C1CCCC1,1.1,18.4,·,-7.6%,-8.0%
O=C(COc1ccccc1O)Nc1ccccc1Cl,70.6*,92.6*,0.0%,74.6%,-31.3%
O=C(Nc1ccccc1)c1cnc[nH]1,30.4*,66.8*,26.6%,104.1%,1.8%
CCCC12CN(C(=O)c3ccc([N+](=O)[O-])cc3)CC(C)(CN(C(=O)c3ccc([N+](=O)[O-])cc3)C1)C2=O,-0.8,7.5,10.4µM*,11.7µM*,-3.7%
O=C(O)Cn1nnnc1SCC(=O)Nc1ccc(F)cc1F,-1.8,2.7,-1.8%,2.7%,1.8%
CC(/C=N/NC(=O)c1cc(-c2ccc(C)s2)[nH]n1)=C\c1ccccc1,9.1,-14.9,?,-17.2%,10.1%
Clc1ccc(-c2c[n+](Cc3cccc(Cl)c3)c3n2CCC3)cc1,-2.2,-6.0,0.262µM*,1.85µM*,10.1%
CCOC(=O)C1CCN(Cc2cn(C)nc2-c2ccc(Oc3ccccc3)cc2)CC1,-4.3,5.4,-0.5%,?,-2.6%
Cc1ccc(SCC(=O)Nc2ccc(-c3nnc(-c4ccco4)o3)cc2)cc1,16.2*,43.2*,11.0%,?,-14.7%
CC(=O)c1cccc(NC(=O)c2ccccc2-c2ccccc2C(=O)O)c1,-4.8,-15.7,?,17.1%,18.7%
CCOC(=O)c1sc2nc(CSc3ccccc3)nc(N3CCC(C(N)=O)CC3)c2c1C,9.8,26.6,4.15µM*,3.29µM*,·
Cc1ccc(SC(C)C(=O)Nc2ccc(S(=O)(=O)N3CCOCC3)cc2)cc1 (stereo not given),5.7,4.2,84.9%,?,-5.9%
SMILES,CHX counter,Shiga toxin inh,Pf growth 96h,Pf growth 48h,NS1 inh
COc1ccccc1NC(=O)Cc1csc(NC(=S)Nc2ccc(C)cc2)n1,18.7,40.0,10.4µM*,?,?
O=C1c2cc(F)ccc2-n2c1nc1ccccc1c2=O,3.8,18.5,0.0294µM*,0.0329µM*,-58.1%
O=C(Nc1ccccc1)OCc1cnc(Cl)s1,11.9,35.6,5.2%,17.1%,-5.3%
CCCCC(=O)NC(=S)Nc1cccc(Cl)c1N1CCCCC1,-2.3,-15.0,?,?,-0.9%
Cn1ccnc1SCCNC(=O)CCc1nnc(CCc2ccccc2)o1,8.4,28.4,10.4µM*,12.7%,-1.8%
CC1CCCCC1NC(=O)c1ccc(S(=O)(=O)NNC(=O)c2ccncc2)cc1 (stereo not given),-1.3,-11.0,-11.4%,2.08µM*,-3.0%
Nc1c(Cl)c(Cl)nc(C(=O)N/N=C/c2ccco2)c1Cl,-1.3,8.8,?,25.0%,-2.5%
COCCCNC(=O)c1cc(C(=O)c2ccccc2Br)c[nH]1,1.0,-11.5,?,?,·
CCC(=O)Nc1nc(CC(=O)Nc2ccccc2OC)cs1,-3.6,14.0,-13.0%,-4.0%,1.3%
CC(C)c1ccc(N(C(=O)c2csnn2)C(C(=O)NC(C)(C)C)c2ccncc2)cc1 (stereo not given),34.7*,33.4,16.2%,43.3%,-0.9%
COc1ccc(-n2nc(C(=O)NCC(=O)NC3CCCCCC3)c3ccccc3c2=O)cc1OC,-2.4,0.7,?,?,0.0%
CC(C)c1ccc(C(C(=O)NC2CCCCC2)N(C(=O)c2csnn2)C2CC2)cc1 (stereo not given),-6.1,-7.1,10.9%,13.1µM*,9.2%
CCCC(=O)NC(=S)Nc1ccc(NC(=O)c2cccs2)cc1,12.2*,25.6,·,?,-15.9%
O=C(CCCN1C(=O)c2ccccc2C1=O)N1CCN(c2ccccn2)CC1,-2.1,-2.4,23.5%,-11.0%,-2.7%
Cc1ccc(-c2nnn(CC(=O)N(Cc3cccs3)C(C(=O)NCC3CCCO3)c3ccco3)n2)o1 (stereo not given),8.1,11.8,0.0%,?,-6.8%
CCc1cc(CC)c(/C=N/NC(N)=O)c(CC)c1,-7.6,-3.0,-1.3%,-7.7%,·
CCc1ccc(NC(=O)C/C(C)=N/NC(=O)COc2ccccc2C)cc1,-1.9,34.8,1.0%,19.4%,0.0%
CC(=O)Nc1nc2ccccc2n1CCOc1ccccc1Cl,1.4,-3.7,12.0%,3.7µM*,4.3%
CC(C)c1nnc(SCC(=O)NCc2ccco2)n1C,-2.2,-14.4,18.4%,0.7%,4.7%
Nc1nccnc1C(=O)N/N=C/c1ccco1,62.8*,93.1*,62.2%,75.9%,-1.0%
CN1/C(=C\C(=O)CSc2cccc[n+]2[O-])C(C)(C)c2ccccc21,0.7,-13.9,3.29µM*,-24.1%,·
Cc1nnc(NC(=O)CCC(=O)NCc2cccs2)s1,6.0,-7.2,6.8%,69.0%,11.5%
O=C(c1ccccc1)c1cnc[nH]1,12.6*,19.9,17.7%,15.6%,3.1%
CN(C)c1ccc(N2C(=NC(=O)CC3CCCCC3)SC3CS(=O)(=O)CC32)cc1 (stereo not given),-2.2,-8.9,?,-4.5%,12.2%
Cc1noc(NS(=O)(=O)c2ccc(N/C=C\C(=O)c3cccs3)cc2)c1C,42.6*,93.7*,-13.7%,10.6%,-8.8%
